hcDAF12 agonist – activates DAF-12 receptor from parasite H. contortus; activation, % at 6.8 µM; AID 652067; HEK293 hcDAF-12 lit1-tk-luc reporter, luminescence; 0% DMSO, 100% Δ7-dafachronic acid; 1.4% of 370,000 active;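 active means activation above the mean of all tested compounds plus 3 SD, cut at about 5.5% in these data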
DAX1 inh-1 – inhibitors of human orphan nuclear receptor DAX1 (NR0B1) | P51843 | inhibition, % at 6.75 µM | AID 504766 | HEK293 Gal4-DAX1 luciferase reporter, luminescence | 0.99% of 340,000 active;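 active means inhibition above the mean over all tested compounds plus 3 SD, cut at about 4.2% in these data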;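 further: inhibition shows as a rise in luminescence from relieved DAX1 repression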
Target sequence (P51843 207-470 limits assumed): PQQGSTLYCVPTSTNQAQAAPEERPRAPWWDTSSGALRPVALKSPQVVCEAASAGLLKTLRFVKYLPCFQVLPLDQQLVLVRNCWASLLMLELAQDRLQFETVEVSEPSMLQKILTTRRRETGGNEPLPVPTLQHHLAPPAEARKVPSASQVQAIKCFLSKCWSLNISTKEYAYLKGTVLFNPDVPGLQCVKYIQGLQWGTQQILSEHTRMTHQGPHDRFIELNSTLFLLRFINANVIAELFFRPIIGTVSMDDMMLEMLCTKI
hgDAF12 agonist – hgDAF-12 agonism, primary luciferase screen; HEK293 GAL4-hgDAF12 UAS-luciferase reporter, agonist luminescence; normalized to butyrate control; activation, % at 6.8 µM; 1.8% of 370,000 active; AID 687014;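 active means activation above a cutoff set at the mean of all screened compounds plus 3 SD, cut at about 10% in these data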
DAX1 inh-2 – blocks DAX1 repression of SF-1 activated StAR promoter | HEK293T StAR-luciferase reporter, SF-1/DAX-1 repression relief | inhibition, % at 6.8 µM | AID 652010 | 1.1% of 370,000 active;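 active means inhibition above the mean over all tested compounds plus 3 SD, cut at about 3.6% in these data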;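 further: higher inhibition means more luminescence from relief of DAX-1 repression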
ssDAF12 agonist – S. stercoralis DAF-12 activation, primary screen | HEK293 ssDAF-12/GRIP1 lit1-tk-luc reporter, luminescence; % of 3 µM dafachronic acid response | activation, % at 6.8 µM | 1% of 370,000 active | AID 652126;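 active means activation above the mean over all tested compounds plus 3 SD, cut at about 0.9% in these data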
DAX1 conf – confirmation of human DAX1 (NR0B1) inhibitors; shares compounds with DAX1 inh-2; HEK293T StAR-promoter luciferase reporter, SF-1/DAX-1 repression; inhibition, % at 6.8 µM; 87% of 2,400 active; AID 652134;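 active means inhibition above the average of every tested compound plus 3 SD, cut at about 3.8% in these data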;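 further: active compounds raise luminescence by relieving repression of the StAR reporter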
SF1 AF2mut Luc – nonselective inhibitor or artifact in SF-1 mutant DAX1 counter-screen; shares compounds with DAX1 inh-2; HEK293 StAR-luciferase, SF-1 AF2 mutant, luminescence; inhibition, % at 6.8 µM; 78% of 2,400 active;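 active means inhibition above the mean of all tested compounds plus 3 SD, cut at about 3% in these data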
A number is an active result; - = inactive; . = not tested or not shown. Only some compounds are listed: those with a hit (about 4.1% of all), similar ones and a draw of the others.

SMILES	hcDAF12 agonist	DAX1 inh-1	hgDAF12 agonist	DAX1 inh-2	ssDAF12 agonist	DAX1 conf	SF1 AF2mut Luc
Cc1cccc2nc(COc3ccc4ccccc4c3Br)cn12	6.0	6.5	-	4.8	-	12	7.3
CC(C)(C)c1ccc(C(=O)Nc2nnc(SCC(=O)NCC3CCCO3)s2)cc1 (stereo not drawn)	-	-	-	11.3	-	8.9	6.1
O=C(OCC(=O)N1CCOCC1)c1cncc(Br)c1	-	-	-	-	-	.	.
O=C(NC(=S)Nc1ccc2ncccc2c1)c1ccccc1	-	-	11.8	4.8	-	7.7	5.8
Cc1cccc2c(C(=O)O)c3c(nc12)CCCCC3	-	-	-	-	-	.	.
COc1ccc2[nH]c(C(=O)Nc3ccc(C)c(F)c3)cc2c1	-	-	-	-	-	.	.
O=C(COC(=O)/C=C/c1ccc(Cl)cc1)NC1CCCCCC1	-	-	-	4.8	-	-	-
O=C(C[C@H]1C[C@H](C(=O)N2CCOCC2)[C@@]2(CCC3CCCC3)c3[nH]c4cc(-c5ccco5)ccc4c3CCN2C1=O)NCCc1ccccn1	-	-	-	4.6	-	-	-
CN1CCN(c2nc(-c3cccnc3)nc3ccccc23)CC1	-	-	-	-	-	.	.
COc1ccc(CCN2C(=O)c3ccccc3C2c2nnnn2-c2c(C)cccc2C)cc1OC (stereo not drawn)	-	.	-	-	-	.	.
CC(C)[C@H](NC(=O)C1CC1)C(=O)N1CCC[C@H]1C(=O)NCCc1ccccc1Cl	-	.	-	-	-	.	.
O=C(NC1CCN(Cc2ccc(F)cc2)CC1)c1ccccc1	-	-	-	-	-	.	.
COc1ccccc1NS(=O)(=O)c1cc(NC(=O)c2ccc(NC(C)=O)cc2)ccc1N1CCOCC1	-	-	-	7.0	-	10	-
OC(c1ccccc1)(c1ccccc1)C1CCN(C(=S)NCCc2ccccc2)CC1	-	.	-	-	-	.	.
O=C(NNC(=O)c1ccccc1O)c1cc2ccccc2o1	-	-	-	5.6	1.1	3.8	4.0
COc1ccc(-c2ccc3c(n2)CCCN3S(=O)(=O)c2c(C)noc2C)cc1	-	.	-	-	-	.	.
C[C@H](CO)N1C[C@H](C)[C@H](CN(C)S(=O)(=O)c2cccs2)Oc2ncc(-c3cc4ccccc4o3)cc2C1=O	-	-	-	-	-	.	.
CCN(Cc1ccccc1)S(=O)(=O)c1ccc(F)cc1	-	-	-	-	-	.	.
S=C(NCCc1ccccc1)N1CCN(C(=S)NCCc2ccccc2)CC1	-	-	-	-	-	.	.
COC(=O)[C@H]1C[C@@]2(O)CN(S(=O)(=O)c3ccc(C)cc3)C[C@@]2(OC(=O)NCc2ccc(OC)c(OC)c2)C[C@H]1C(=O)OC	-	-	-	5.5	-	-	-
CCCCCN1CCCCC(NC(=O)c2c(F)cccc2F)C1=O (stereo not drawn)	-	.	-	-	-	.	.
COc1ccc(C2=NN3C(C2)c2ccccc2OC3c2cccs2)cc1 (stereo not drawn)	7.9	-	23	4.5	-	12	7.6
O=C(NC1CCCCC1)C(c1ccc(-c2ccccc2)cc1)n1c(=O)c(-c2ccco2)nc2ccccc21 (stereo not drawn)	-	.	-	4.8	-	-	-
COc1ccc(-c2cc(C(=O)Nc3ccc(NC(C)=O)cc3)[nH]n2)c(C)c1	-	.	-	-	-	.	.
Cc1ccccc1NC(=O)Nc1ccc2c(c1)CCC2	-	-	-	5.0	-	11	5.5
SMILES	hcDAF12 agonist	DAX1 inh-1	hgDAF12 agonist	DAX1 inh-2	ssDAF12 agonist	DAX1 conf	SF1 AF2mut Luc
Fc1ccccc1N1CCN(C(c2ccnc3ccccc23)c2nnnn2-c2ccc3c(c2)OCCO3)CC1 (stereo not drawn)	-	.	-	-	-	.	.
O=C(COc1nncc2ccccc12)Nc1c(F)c(F)c(F)c(F)c1F	-	-	-	-	-	.	.
Cn1cnc2cc(NC(=O)c3ccc(Cl)cc3)ccc21	-	-	12	6.6	-	14	6.4
O=C(Nc1ccc(Cl)cc1Cl)c1ccc2c(=O)n3c(nc2c1)CCC3	-	-	-	8.7	-	11	7.5
c1ccn2c(SCc3ccc4c(c3)OCCO4)nnc2c1	-	-	-	4.5	-	5.3	3.5
CC1=C(C)CC(C(=O)NCCc2ccc(F)cc2)C(C(=O)O)C1 (stereo not drawn)	-	-	-	-	-	.	.
O=C(Nc1cccc(-c2ccc(N3CCOCC3)nn2)c1)c1ccccc1Cl	-	-	-	5.2	-	5.2	5.0
O=C(NC(=S)Nc1ccccc1Br)C1CCC1	-	-	-	-	-	.	.
Cc1cc(C(=O)N/N=C/c2c(C)nn(-c3ccccc3)c2Cl)n[nH]1	-	.	-	-	-	.	.
Cc1ccccc1-c1nnc2n1N=C(c1ccc(O)c(O)c1)CS2	-	.	-	5.2	-	21	-
Brc1ccc(/C=N/Nc2ccc3ccccc3n2)cc1	-	-	-	-	-	.	.
COc1ccc(N=C2C(=S)N(c3ccc(OC)cc3)C(=NS(=O)(=O)c3ccccc3)N2c2ccccc2)cc1	-	-	13	8.2	-	-	4.2
O=C(NCC(=O)N1CCCCC1)c1sc2ccccc2c1Cl	-	-	-	5.8	-	5.5	3.4
Cc1ccsc1C(=O)NNC(=O)C1CCCCC1C(=O)O (stereo not drawn)	-	-	16	6.2	-	4.0	-
Cc1ccsc1C(=O)N/N=C/C=C/c1ccccc1[N+](=O)[O-]	-	-	-	-	-	.	.
Cc1ccnc(NC(=O)c2ccc(S(=O)(=O)N3CCCCCC3)cc2)c1	-	-	-	9.2	-	10.1	5.1
COc1ccc(Cc2nc3ccc(C(=O)N4CCCC4)cc3o2)cc1	-	-	11	8.3	1.1	9.2	3.4
O=C(C1CCCN(S(=O)(=O)c2ccc(F)cc2)C1)N1CCN(Cc2ccccc2)CC1 (stereo not drawn)	-	.	-	-	-	.	.
O=C(CCCN1C(=O)/C(=C/c2ccccc2)SC1=S)NCCCn1ccnc1	-	-	-	-	-	.	.
Cc1cc(-c2c(C)[nH]n(-c3ccccc3)c2=O)n(-c2ccccc2)n1	-	-	-	-	-	.	.
CN(C)CCCNC(=O)C[C@@H]1CC[C@@H]2[C@H](COc3ccc(NC(=O)c4cccc(F)c4)cc3C(=O)N2C)O1	-	.	-	-	-	.	.
Cc1c(C(=O)Nc2ccccn2)sc2nc3n(c(=O)c12)CCC3	-	-	-	8.8	-	9.8	6.1
O=C(NC1CCCCC1)C(c1ccccc1F)n1c(=O)c(-c2ccco2)nc2ccccc21 (stereo not drawn)	-	.	-	-	-	.	.
